# Measurements as given in PubChem BioAssay AID1508600 (Functional Genomics Laboratory (NCATS/FGL), 2020).
# Among all 53,000 sequences or so, about 3,700 (7%) were called active. Shown is part of a subset that was picked to be rich in actives. Values without a mark were called inactive.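 Rule for the calls: active = gene knockdowns whose robust z-score for IL-1 alpha signal is at least 2 or at most -2, so actives lie on both sides; inactive = the rest.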
# Assay: Components of the Cytosolic LPS Sensing Pathway: Gene Identification via Genome-wide siRNA Screen;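 note: robust z of the log signal after scaling to non-targeting control siRNA wells of the plate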
# Settings: RAW264.7 macrophages, IL-1a HTRF, actives lie on both sides, screened at 100 nM (by protocol), cells primed 5 h with Pam3CSK4 first
# Procedure, shortened: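 Cells (RAW264.7, 1×10^4 per well) were transfected with siRNA at 100 nM and cultured 48h at 37 degrees C. Pam3CSK4 was added for 5 hours; LipidA transfection followed for 24 hour. IL-1a was then measured by HTRF.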
row,Sequence,z-score
1,GGAGAAGAAAAAGCGGUACTT against Plxnb2,2.71 (active)
2,GCUGCAUUCGGUUACCACUTT against Olfml2b,0.677
3,GGAGCUUGACAUUCUGGAATT against Tmco4,0.766
4,GGCUUUCCCAAAGACUUCUTT against Col11a2,0.518
5,GGUAAACAUGAUGUCCCUCTT against A630038E17Rik,0.0317
6,GCAGUGAGACUUUUAAUAGTT against Snx17,0.284
7,CCAUUCCUACAGCAUGCGUTT against Slc27a1,0.523
8,GGUGAUGCAAGAAGAAAUUTT against Aldh3a2,0.169
9,GAACCAGACUAAGAACUGUTT against Cox6b1,5.31 (active)
10,GGAAACUUUCUAAAUGCUGTT against Pja1,-0.0964
11,CCACUUCUCUAAGACAAUCTT against Acox3,-0.107
12,GGUCUACAGCUACCUGAAUTT against Npc2,0.105
13,GCUAGUCUUAUGGACCAGATT against Eaf2,-0.764
14,GGUUAUAAAACUAUGGAACTT against Map2k5,0.133
15,UAGGAACGCACCCAUACAATT against Fam89b,0.555
16,GCCCUUAAUUGAACAAAUATT against Otud7b,0.0529
17,GGAGACAUGCAAUGAACUUTT against Ica1l,1.02
18,GGUCUACCAUUUCACCUUGTT against Cops4,1.19
19,GGAUCAAUGAAAAUGAGAATT against Fzr1,-0.0554
20,GGUGAAAUCCAUUAAAGAATT against Fth1,-2.06 (active)
21,GGAGCACUUGUGGAUCAAUTT against Efhd1,1.03
22,CGUAUAUCCGGUCAGAAGATT against Cnot4,0.634

row,Sequence,z-score
1,GCCGACAGAUUGAAAUUCGTT against Supv3l1,2.79 (active)
2,GGUCUCAGUUGGAAUUAUUTT against Pds5a,-0.806
3,GGAAGACGGCAACUAUCCATT against Cyp2c50,1.23
4,GCUACUCCCUGCAUAUUAGTT against Slamf9,-1.48
5,GGGUAUUUCCUGGUGGAUUTT against Mrps6,0.221
6,GCCAGAUCUUUAUAUCCCGTT against Gdi2,-0.094
7,GGACUGAAGUCCUUGACACTT against Lgi3,-1.46
8,GGAAUGAAACCAAGUAUAATT against Calcb,0.853
9,GGGAAAAUGCGAUUCAUGATT against P2ry14,-0.774
10,GGUUCACGGGUUCUAAGAUTT against Eif1b,2.35 (active)
11,GGCGUAUACCGGGAAUCCUTT against Ndrg1,-0.505
12,GGUCUCCACUGAGGACUGUTT against Ndufa2,0.284
13,GGAAGAUGACAACUUAUCUTT against Abcc8,-0.854
14,CGAAUACCUGAAGUGCAAATT against Art3,0.454
15,CCGGAGUGACCAUAUUCGUTT against Fgr,-0.446
16,GCUACCAUCUGCUAAUACATT against Smg1,3.65 (active)
17,GGAAGAAAUGCAUAAUGCATT against Mesd,0.236
18,GGUUGAAGAUGAAAGAAGATT against Sin3a,0.132
19,GGAAUAUCAGCCAUAAGUUTT against Cplx4,1.78
20,GGAAACCAGAAAAACUGAATT against Parg,0.653
21,GUACUUUCUUGAACCAGAGTT against Cacng7,-0.486
22,GCAGUUUUGGGCAAUACCUTT against Olfr358,1.22

row,Sequence,z-score
1,GCCAUCUCUAUGUUGUUGATT against Smtnl2,-0.108
2,GGAAUGUACCAGAAAUACUTT against 4921504E06Rik,3.01 (active)
3,GGAGAAUUUAGAGCUACCATT against Atg10,-1.56
4,GUCCCUGAACCUGUGGUAUTT against Emp3,1.26
5,AAAAGAUGCAUGUCUCCUUTT against Hbq1a,-1.76
6,GGUGGACUUAUAUGGUUUUTT against St3gal1,0.408
7,GGUAUUUAUCUGAAUCUGATT against Dennd2c,0.668
8,GGCUGUGGUAUUUUUGGUUTT against Vopp1,2.15 (active)
9,GGGUUCUCAAGGUUGCAUUTT against Frs3,1.15
10,GCCAGAAGACUGUAUACCATT against Rp9,-0.0396
11,GGCUGCAUGGUACAGAUCUTT against Olfr463,-2.33 (active)
12,CCUAUUGUGAGCUUAAUGCTT against Nrxn2,-0.74
13,GGUGACUGACAACCAGACATT against Dkkl1,-0.171
14,GGUGAUCAAUCCUCUAAUATT against Eid2,2.61 (active)
15,GCAGUUGUCAUGCUAAACCTT against Ptpn2,2.89 (active)
16,GGCAGGAGAAAGGCCUUUUTT against Olfr535,0.123
17,GGAAAUAGUACAGAAACCATT against Mcph1,-2.44 (active)
18,GCUUAAACCGCCUAUGUUCTT against Spcs1,0.782
19,GGAAACUUUAGCAUGAAUGTT against Hmgxb4,-0.335
20,CCAACAUCUAGAGAGUCUGTT against Olfr1031,-1.36
21,GGAAGCUUCAGGAGUAUAUTT against Sdc2,-0.326
22,GGCAACUGUUGUAAAUCAATT against Veph1,-1.01

row,Sequence,z-score
1,GGAAAUGAAGCUCAUGGAATT against Dcdc5,-1.44
2,CCAGAUUAUCCGUUUAAACTT against Ube2e2,0.242
3,GGCUCAGGCAUUGUAACCATT against Dnm3,-0.177
4,GUUGUGCAAUCAACAAGGUTT against Fam98c,2.05 (active)
5,GGAGCAAAUGAUCAAUAAATT against Serpina3b,-0.364
6,GGGAAGGAUUAUGUCAAAUTT against Kit,0.328
7,GGCUAUGAAUAAACUUUUCTT against Olfr1016,0.429
8,GGACAUUUUAGUUGUCUUGTT against Slc38a4,-0.607
9,GGAACAAGUGUCUGACAGUTT against Emc3,1.82
10,GCUCGGCUUUAGAGACCUATT against Cox19,0.379
11,GCAAUCAUUGAAUCCACUCTT against Spag9,2.16 (active)
12,CCAUACCGAUCAAAUUCCCTT against Pfn2,-0.596
13,CCUGUAGAUUCAAUUAGAGTT against Vkorc1l1,-0.206
14,GGAUCUUAGCAUGUCAACATT against Zfp330,-1.29
15,GGACAAAGUUGUUCCUUCUTT against Zfp13,-2.62 (active)
16,GGCAAGAGUGAAUUUAAGATT against Nt5e,-0.292
17,GGAGCUGCUUUCAAAGCUGTT against Ccdc136,-0.831
18,AUUGUAGCAGUGAAUUGGATT against Pdia6,-0.121
19,GGUUGGACGUGGUGAAGAATT against Chtf18,-2.24 (active)
20,GGAAACGAUAGCCAAUAUUTT against Scp2d1,-1.08
21,GGCCAUGCCUUUGUAUGCUTT against Tbc1d25,-0.155
22,GGUCAUCUCAGUACUACAATT against Dgat2,0.251

row,Sequence,z-score
1,GGGAAAUUUCUCUACAUCUTT against Npas1,2.2 (active)
2,GGUCUUUGAGAAGUACCACTT against Chst3,-0.22
3,GGAGAGUCUCCAGACUUUGTT against Med29,-0.521
4,GGGAGAUGCAACCUCUCUUTT against Dennd5b,2.91 (active)
5,GCCAAGCAUUAAGUGAUAATT against Setmar,2.7 (active)
6,CCGUGUAAGGUGUGGAGUGTT against Mcat,-2.27 (active)
7,GGAAUUUGAAACUUACGGCTT against Oc90,0.379
8,CCUAAAAUACUUUACCGGGTT against Bckdhb,-0.025
9,GGAACAAAGACAUGUAUCATT against Zgpat,-0.931
10,GCUGCUUUACUUAAGAGUUTT against Srf,0.625
11,CCAAUUAUGUGAGAAGUGATT against Snx24,0.463
12,CCUGAAUGGACAAACAGGATT against Gm6460,-0.193
13,GCAGAUCGCAAAAGAUCCUTT against Nppa,0.69
14,GCCAAGAAUAGCAUUACUGTT against Abraxas1,-2.45 (active)
15,GCCCAUUGAUCCGGAGUAATT against Dusp28,0.252
16,GGAUCUUCAGGAAAACAGATT against Fam181b,-0.955
17,GCCGGUAAAAUUAAGGUGATT against Cyp2j9,-0.13
18,GGCUGUAUGACUCAGCUCUTT against Olfr711,-0.912
19,GGAAGAACAGAGGCAGAAGTT against Trpv3,-0.629
20,GGAAAUCAGAAUUCCAAAATT against Cntn6,1.56
